# Experimental data reported in PubChem BioAssay (NCI).
# About 83,000 compounds went through this panel and 20% of them were active in at least one assay; those are over-represented in the sample as a whole.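 The endpoint reported here, percent growth, reads 100 for growth as untreated, 0 for no net growth and -100 for all cells dead.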 A number with no mark means an inactive call. Active and inactive are the calls of the source. The calls were made as follows: active = growth percent below 10; inactive = the rest.
# System: DU-145 prostate
# Assay: NCI-60 one-dose screen, 48 h (100 = growth as untreated, 0 = no growth, -100 = all killed)
# Conditions: 10 µM unless noted
row,SMILES,growth
1,CC(=O)NNC(=O)c1sc(NC(C)=O)nc1C,113%
2,Nc1ccc(S(=O)(=O)c2ccc(NO)cc2)cc1,89.4%
3,Cc1c(Cc2ccccc2)c(=O)oc2c(C)c(OCC(=O)n3nc(C#N)cc3N)ccc12,104%
4,NC(=O)CC(NC(=O)COc1ccc(Cl)cc1Cl)C(=O)O (stereo not given),104%
5,CCCCCCCCC1OC1CCCCCCCC(=O)O (stereo not given),116%
6,CC(=O)/C(=C/c1ccc(-c2ccccc2)cc1)C(=O)c1ccccc1,87.1%
7,COc1ccc(-c2nc(Nc3nc4ccccc4[nH]3)nc(N)c2C#N)cc1,108%
8,CCC(CCCN1C(=O)c2ccccc2C1=O)Nc1cc(OC)cc2cccnc12 (stereo not given),102%
9,CC(=O)OC1/C=C\CC/C=C\C1 (stereo not given),113%
10,CCc1ccc(C(=Nc2ccc(N(C)C(=O)CN3CCN(C)CC3)cc2)c2c(O)[nH]c3ccc(C(=O)OC)cc23)cc1,-11.5% (active)
11,c1ccc2[nH]c(-c3ccc(OCCCCCOc4ccc(-c5nc6ccccc6[nH]5)cc4)cc3)nc2c1,21.4%
12,Oc1ccc(CN(Cc2ccc(C(F)(F)F)cc2)Cc2ccc(O)c3ncccc23)c2cccnc12,24.1%
13,COc1ccc2nc3cc(Cl)ccc3c(NCCCNC(C)=O)c2c1,29.4%
14,O=C(N/N=C\c1ccc(Cl)cc1)C(=O)N/N=C\c1ccc(Cl)cc1,123%
15,Cc1nc2c(nnn2-c2ccccc2)c2nc(-c3ccccc3)oc(=O)c12,117%
16,COC(=O)c1ccc2[nH]c(O)c(C(=Nc3ccc(N(C)C(=O)CN4CCN(C)CC4)cc3)c3ccc(N)cc3)c2c1,96.8%
17,Cc1nc(N)sc1C(=O)NCCO,105%
18,CC(=O)Nc1nc(C)c(C(=O)N/N=C/N2CCOCC2)s1,109%
19,O=C(O)CC1Cc2ccccc2C1C(=O)O (stereo not given),106%
20,Cc1ccc2c(c1)C(=O)CCS2,107%

row,SMILES,growth
1,CCC(C)(C)c1ccc(OCCCCCCN2CCNCC2)cc1,49.3%
2,c1ccc(Nc2ccccn2)cc1,111%
3,Brc1ccc(-c2nc3ccccc3s2)cc1,108%
4,O=C1/C(=N\c2cc(=O)[nH]n2S(=O)(=O)c2ccccc2)Nc2ccccc21,108%
5,CCCC(C)c1cc(Cc2cc(Cl)cc(Cl)c2O)c(O)c(Cc2cc(Cl)cc(Cl)c2O)c1 (stereo not given),26.8%
6,c1ccc(Nc2ncc3c(n2)-c2cccn2CC3)cc1,99.4%
7,CC1=C(C)C(=O)C(C(C)C2=C(C)C(=O)C(C)=C(C)C2=O)=C(C)C1=O,92.7%
8,C=CCSc1nnc(COc2ccc3c(C)c(Cc4ccccc4)c(=O)oc3c2C)o1,106%
9,CCOc1nc(-c2ccccc2)cc2c(O)c(C(=O)N/N=C/c3ccccc3O)[nH]c(=O)c12,97.6%
10,CC(=O)Nc1nc(C)c(C(=O)NNC(=O)Nc2ccccc2)s1,101%
11,c1cc[c]([Bi]([c]2ccccc2)[c]2ccccc2)cc1,107%
12,COc1cc(NC(=O)CSc2nc3ccc(Cl)cc3c(=O)n2-c2ccc(F)cc2)cc(OC)c1OC,96.9%
13,CC(=O)Nc1nc(C)c(C(=O)NN)s1,105%
14,COC(=O)C(C)[C@H]1CC[C@@H]2[C@]1(C)CC=C1[C@]23C=C[C@]2(C[C@@H](OC(C)=O)CC[C@]12C)C(C(=O)OC)C3C(=O)OC (stereo not given in full),99.6%
15,Cc1nc2c(nnn2-c2ccccc2)c2nc(-c3ccc(Cl)cc3)oc(=O)c12,119%
16,CCCCCCCCC/C(=N\NC(=O)c1ccncc1)c1ccc(O)c(O)c1O,27.8%
17,CNCCCNCCCCNCCCN1C(=O)c2ccc3c4c(ccc(c24)C1=O)C(=O)N(CCCNCc1ccccc1OC)C3=O,29.1%
18,Cc1nc(NC(=S)Nc2ccc(F)cc2)sc1C(=O)NNC(=S)Nc1ccc(F)cc1,82%
19,CCOc1ccc(/C=N/NC(=O)c2cccc3ccccc23)cc1OCC,106%
20,O=C(/C=C/c1ccc(Br)cc1)c1ccccc1,95.6%
